Source: PubChem BioAssay
This is a sample that favours compounds with a hit; in the whole collection about 2% have one here.
Fam108B inh: mouse Fam108B serine hydrolase inhibitors, primary screen, counter-screen for RBBP9 inhibitor project, biochemical, fluorescence polarization; recombinant Fam108B, FP-Rh probe fluorescence polarization; inhibition, % at 9.51 µM; actives 0.33% (n = 300,000); AID 1947, 2009;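 active = inhibition above the screen mean inhibition plus 3 SD, computed separately per campaign, cut at about 18% in these data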;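 note: inhibitors lower polarization as less probe binds the enzyme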
LYPLA2 counter: LYPLA2 inhibitors, primary screen, counter-screen for PME1 inhibitor project, biochemical, fluorescence polarization, FP-Rh probe ABPP | Acyl-protein thioesterase 2 (Homo sapiens), O95372 | recombinant LYPLA2 | inhibition, % at 5.9 µM | actives 0.38% (n = 320,000) | AID 2177, 2009;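 active = inhibition above the screen-wide mean plus 3 SD, limit set per campaign, cut at about 26% in these data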;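 note: 0% = LYPLA2 with DMSO and 100% = wells lacking LYPLA2 enzyme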
Target sequence (O95372 whole entry, looked up): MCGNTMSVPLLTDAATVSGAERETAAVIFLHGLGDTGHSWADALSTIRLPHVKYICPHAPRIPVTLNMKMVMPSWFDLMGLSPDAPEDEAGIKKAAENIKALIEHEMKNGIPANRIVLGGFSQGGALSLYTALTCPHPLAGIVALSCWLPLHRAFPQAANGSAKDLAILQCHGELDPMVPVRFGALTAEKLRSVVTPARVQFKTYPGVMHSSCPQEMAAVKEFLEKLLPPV
PME-1 inh: PME-1 inhibitors via competitive probe labeling, primary screen, biochemical, fluorescence polarization, FP-Rh probe, HTS; Protein phosphatase methylesterase 1 (Homo sapiens), Q9Y570; recombinant PME-1; inhibition, % at 5.9 µM; actives 0.53% (n = 320,000); AID 2130, 2009;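 active = inhibition above the campaign mean of all compounds plus 3 SD, cut at about 26% in these data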;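 note: competitive labeling of PME-1 active site by serine hydrolase directed probe; 0% = PME-1 with DMSO and 100% = wells lacking PME-1 enzyme; inhibitors block probe labeling so polarization falls and inhibition rises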
GSTO1 counter: inhibitors of recombinant GSTO1, primary screen, counter-screen for RBBP9 inhibitor project, biochemical, fluorescence polarization. Glutathione S-transferase omega-1 (Homo sapiens), P78417. activity-based probe fluorescence polarization. inhibition, % at 5.96 µM. actives 1.1% (n = 300,000). AID 1974, 2009;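 active = inhibition above the campaign mean inhibition plus 3 SD, cut at about 35% in these data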;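 note: 0% = GSTO1-1 with DMSO and 100% = wells lacking GSTO1-1 enzyme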
LYPLA1 counter: LYPLA1 inhibitors, primary screen, counter-screen for PME1 inhibitor project, biochemical, fluorescence polarization, FP-Rh probe ABPP; Acyl-protein thioesterase 1 (Homo sapiens), O75608; recombinant LYPLA1; inhibition, % at 5.9 µM; actives 0.16% (n = 320,000); AID 2174, 2009;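 active = inhibition above the mean of all tested compounds plus 3 SD, set per campaign, cut at about 14% in these data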;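 note: inhibitors block serine hydrolase probe labeling of LYPLA1 so polarization falls; 0% = enzyme with DMSO and 100% = wells lacking LYPLA1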
Target sequence (O75608 whole entry, looked up): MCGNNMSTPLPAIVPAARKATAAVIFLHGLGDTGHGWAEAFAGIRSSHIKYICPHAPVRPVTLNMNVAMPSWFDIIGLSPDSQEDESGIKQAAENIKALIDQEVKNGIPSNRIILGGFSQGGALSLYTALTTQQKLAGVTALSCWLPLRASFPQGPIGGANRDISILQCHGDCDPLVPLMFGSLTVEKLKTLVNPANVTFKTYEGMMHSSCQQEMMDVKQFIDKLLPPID
PREPL inhibitor: PREPL enzyme inhibitors, primary screen, biochemical, fluorescence polarization; Prolyl endopeptidase-like (Homo sapiens), Q4J6C6; recombinant PREPL, fluorescence polarization activity-based probe; inhibition, % at 5.96 µM; actives 0.68% (n = 320,000); AID 2751, 2010; in the data active = inhibition above about 43%;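 note: 0% = enzyme with DMSO and 100% = wells lacking enzyme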
GSTO1 inh conf: GSTO1 inhibitor hit confirmation, counter-screen for RBBP9 inhibitor project, biochemical, fluorescence polarization, triplicate; actives 54% (n = 2,400); inhibition, % at 5.96 µM; recombinant GSTO1, probe fluorescence polarization; shares compounds with GSTO1 counter;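 active = inhibition above the primary screen's cutoff, its mean inhibition plus 3 SD, cut at about 35% in these data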;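 note: loss of polarization as inhibitors block binding of rhodamine sulfonate ester activity probe; 0% = GSTO1 with DMSO and 100% = wells lacking GSTO1 enzyme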
GSTO1 recomb ABPP: inhibitors of purified human GSTO1, late-stage follow-up, biochemical, gel ABPP, SE-Rh probe, percent inhibition; recombinant GSTO1, gel ABPP SE-Rh probe fluorescence; shares compounds with GSTO1 counter; actives 30% (n = 130); inhibition, % at 1 µM;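 active = inhibition of the enzyme GSTO1 above about 75%, limit read from the data; inactive = inhibition below that limit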
* = called active by the depositor; x = not tested or not shown.

SMILES	Fam108B inh	LYPLA2 counter	PME-1 inh	GSTO1 counter	LYPLA1 counter	PREPL inhibitor	GSTO1 inh conf	others
CCOc1ccc(C=NNc2ccc(S(=O)(=O)Nc3ccccc3C(=O)O)cc2[N+](=O)[O-])cc1OC	x	x	x	x	x	28	x
CCc1c(C)sc(NC(=O)CN2CCN(C(=O)c3ccco3)CC2)c1C(=O)OC	-2	6	6	18	0	15	x
CS(=O)(=O)Nc1ccccc1C(=O)NCCSc1ccccc1	5	6	0	1	1	-7	x
CC1(OC(=O)C2CCCC2)C(=O)C=C2C=C(c3ccsc3)N(C3CCCCC3)C=C2C1=O (centres undefined)	12	8	1	43*	3	28	18
O=C1CC(N(O)c2ccccc2)C(=O)N1c1cc(Cl)cc(Cl)c1 (centres undefined)	10	16	34*	68*	7	17	3
Cc1ccc(S(=O)(=O)Oc2ccc(C3C4=C(CCCC4=O)N(CCC(=O)O)C4=C3C(=O)CCC4)cc2Cl)cc1	1	-1	3	62*	-4	-4	61*
Cc1ccc2c(c1)C(c1ccccc1)N(C(=O)c1ccc3c(c1)OCO3)CC(=O)N2 (centres undefined)	0	5	3	2	3	-5	x
Cc1cc(/C=C2\SC(=S)NC2=O)c(C)n1-c1cccc(O)c1	4	-5	-17	53*	-12	1	51*
O=C(NC1CC1)C1CCN(S(=O)(=O)c2ccc(Cl)c([N+](=O)[O-])c2)CC1	x	5	-5	x	-2	16	x
O=C(Nc1ccncc1)c1cc(S(=O)(=O)N2CCOCC2)ccc1Cl	3	6	4	1	-4	-1	x
O=C(Cc1ccccc1)NC1(O)C(=O)c2ccccc2C1=O	3	-6	5	72*	1	5	75*
NC1=NC(=O)/C(=C/c2ccc(Br)cc2)S1	1	10	3	-3	0	-1	x
N#CCCn1nc(-c2ccccc2)c2ccccc2c1=O	-1	-6	1	2	-1	-4	x
O=C1CSc2ccc(S(=O)(=O)CCC(=O)NC3CCCCC3)cc2N1	0	-1	5	53*	1	4	4
CCN1CCN(c2ccc(S(=O)(=O)N3CCOCC3)cc2NC(=O)C(C)Oc2ccc(Cl)cc2)CC1 (centres undefined)	-3	5	5	1	2	24	x
CCN1CCc2nc3sc(C(=O)Nc4cccnc4Cl)c(N)c3cc2C1	1	-5	5	19	-2	32	x
O=C(C1=C(O)C(=O)N(c2ccccc2)C1c1ccc([N+](=O)[O-])cc1)c1cccs1 (centres undefined)	4	2	-7	-11	-1	1	x
COc1cc(C(C)=O)ccc1Oc1ncnc2c1cnn2-c1ccc(F)cc1	-5	7	7	-1	-1	6	x
COc1ccc(N(C(=O)CCl)C(C(=O)NCCc2ccccc2)c2cccs2)cc1Cl (centres undefined)	-3	2	2	89*	3	-40	91*	GSTO1 recomb ABPP=92*
CN(C)c1ccc(-c2sc(Nc3ccccc3)n[n+]2-c2ccc(F)cc2)cc1	2	-3	-2	1	-2	10	x
O=c1cc(-c2ccc(Br)cc2)[nH][nH]1	5	2	2	24	-1	1	x
O=C(O)c1ccc(CSC2CCCCC2)cc1	4	7	2	-8	6	4	x
COCCN(C(=O)COC(=O)c1cc2c(s1)CCC2)c1c(N)n(Cc2ccccc2)c(=O)[nH]c1=O	14	2	-12	52*	-3	5	36*
O=C(O)c1ccccc1Nc1ccc([N+](=O)[O-])cc1C(=O)O	3	-7	0	4	-3	-8	x
CC(=O)N(Cc1ccc(F)cc1)C1=C(NCCc2ccccc2)C(=O)c2ccccc2C1=O	12	9	9	44*	3	30	46*
SMILES	Fam108B inh	LYPLA2 counter	PME-1 inh	GSTO1 counter	LYPLA1 counter	PREPL inhibitor	GSTO1 inh conf	others
CN1CCc2cccc3c2[C@H]1Cc1ccc(O)c(O)c1-3	-5	-3	-8	89*	-4	20	6
C#CCOCCOCCOCCNc1nc(N2CCN(C(=O)Cn3cc(CCCCN)nn3)CC2)nc(N2CCN(C(=O)[C@H](CCCCN)n3cc(CCCC)nn3)CC2)n1	4	5	2	60*	2	7	2
COc1cccc(-c2c(C#N)c(N)nc3c2c(=O)nc2sccn23)c1	-4	0	-1	4	1	5	x
Cc1ccc2nc(C)cc(C(=O)OCC(=O)Nc3cccnc3Cl)c2c1	0	-1	-2	11	2	-12	x
NC(=S)N/N=C/c1coc2ccc(O)cc2c1=O	0	2	8	67*	2	2	12
N#CCCN(C(=O)COC(=O)COc1ccc(Cl)cc1)c1ccccc1	-2	6	-2	1	-2	33	x
O=C(NC1CCCCC1)C(c1cccnc1)N(C(=O)CCl)c1ccc(F)cc1 (centres undefined)	-2	4	2	95*	7	10	97*	GSTO1 recomb ABPP=82*
O=c1ccc2cc(S(=O)(=O)N3CCOCC3)ccc2o1	0	1	1	42*	-1	5	1
COc1cc(/C=C/c2[nH]c(=O)[nH]c(=O)c2[N+](=O)[O-])cc([N+](=O)[O-])c1O	9	2	-2	53*	-1	21	68*
COC(=O)CCC(=O)OC1(C)C(=O)C=C2C=C(C3CC3)N(Cc3ccco3)C=C2C1=O (centres undefined)	-2	6	5	38*	4	27	17
NC(=O)CC1Nc2cccc3cccc(c23)NC1=O (centres undefined)	3	-2	5	35	-2	22	x
Cc1ccc(C(NC(=O)NC(C)c2ccccc2)C(Cl)(Cl)Cl)cc1F (centres undefined)	0	-9	-12	7	-11	4	x
Cc1onc(-c2ccccc2)c1C(=O)NNC(=O)c1ccccc1O	4	7	-5	47*	1	12	6
CN(CC(=O)Nc1ccc(Cl)cc1)C(=O)c1cccc(S(=O)(=O)NCc2ccccc2)c1	0	4	8	7	1	7	x
Clc1c2c(nc3ccccc13)CCC2	1	4	-13	71*	-4	8	6
C#CCOCCOCCOCCNc1nc(N2CCN(C(=O)CCCCCCCCCCNC(=O)[C@@H](CCC(=O)O)n3cc(CCCCCN)nn3)CC2)nc(N2CCN(C(=O)CCCCCCCCCCNC(=O)[C@@H](CCC(=O)O)n3cc(CCCCCN)nn3)CC2)n1	-2	0	1	0	-5	16	x
